Reference: the supplement of paper PMC10849652
About 7,900 targets were measured; listed, in parts, are those with a hit and a random draw of the rest. About 0.6% of all pairs of compound and target were hits. Values without a mark were called inactive.

Compound: Cc1cccc(CC(=O)N2CCc3c2ccc(-c2cn(C)c4ncnc(N)c24)c3F)n1
Assay: log2 fold change, soluble protein after heating vs DMSO (PISA); higher = thermal stabilisation; K562 cells, 10 uM, 30 min; active = over 0.2 and 3.5 SD of the protein, either way, in both replicates (recomputed)
Outline: (§1)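 Thermal stability values are relative to control samples and come from duplicates. They are expressed as log2 fold changes. For measurement, K562 cells (2×10^6 cells/mL) received 10 μM compound for 30 min, and aliquots were heated for 3 min over 48°C-58°C, pooled, and extracted at 4°C in PBS with 0.5% NP-40. Soluble protein, the supernatant after 21,000xg for 90 min, was quantified by TMTpro 16plex LC-MS/MS with equalised channel sums.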

UniProt Q01459, sequence (Q01459 whole entry, looked up): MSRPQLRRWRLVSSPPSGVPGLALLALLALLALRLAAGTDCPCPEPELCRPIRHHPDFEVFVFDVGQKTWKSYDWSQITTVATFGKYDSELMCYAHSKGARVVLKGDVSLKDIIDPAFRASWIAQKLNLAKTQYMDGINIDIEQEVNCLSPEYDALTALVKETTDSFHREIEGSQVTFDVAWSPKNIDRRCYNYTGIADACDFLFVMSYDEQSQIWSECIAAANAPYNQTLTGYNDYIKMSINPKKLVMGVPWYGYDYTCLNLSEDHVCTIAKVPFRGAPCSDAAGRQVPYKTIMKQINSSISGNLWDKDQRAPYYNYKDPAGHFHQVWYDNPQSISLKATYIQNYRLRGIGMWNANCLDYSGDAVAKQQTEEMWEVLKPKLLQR
UniProt P05937, sequence (P05937 whole entry, looked up): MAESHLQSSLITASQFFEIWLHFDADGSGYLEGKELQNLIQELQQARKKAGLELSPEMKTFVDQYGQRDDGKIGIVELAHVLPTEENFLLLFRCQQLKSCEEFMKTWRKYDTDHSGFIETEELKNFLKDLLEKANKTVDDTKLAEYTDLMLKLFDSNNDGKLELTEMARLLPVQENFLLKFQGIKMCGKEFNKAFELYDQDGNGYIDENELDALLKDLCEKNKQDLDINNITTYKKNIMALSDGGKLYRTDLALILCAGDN
UniProt Q9Y6K0, sequence (Q9Y6K0 whole entry, looked up): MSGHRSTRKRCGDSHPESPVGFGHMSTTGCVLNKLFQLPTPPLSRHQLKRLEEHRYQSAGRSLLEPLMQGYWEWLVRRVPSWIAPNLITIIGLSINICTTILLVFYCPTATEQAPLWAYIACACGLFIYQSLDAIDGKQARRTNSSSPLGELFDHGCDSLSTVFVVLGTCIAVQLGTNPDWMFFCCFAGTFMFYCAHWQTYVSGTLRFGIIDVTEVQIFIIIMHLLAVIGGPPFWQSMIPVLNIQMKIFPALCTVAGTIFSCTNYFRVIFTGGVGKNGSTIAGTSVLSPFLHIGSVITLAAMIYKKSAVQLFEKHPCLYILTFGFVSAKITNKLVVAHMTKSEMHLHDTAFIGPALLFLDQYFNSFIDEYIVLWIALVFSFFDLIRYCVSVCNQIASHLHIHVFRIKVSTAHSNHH
UniProt Q8IWV2, sequence (Q8IWV2 whole entry, looked up): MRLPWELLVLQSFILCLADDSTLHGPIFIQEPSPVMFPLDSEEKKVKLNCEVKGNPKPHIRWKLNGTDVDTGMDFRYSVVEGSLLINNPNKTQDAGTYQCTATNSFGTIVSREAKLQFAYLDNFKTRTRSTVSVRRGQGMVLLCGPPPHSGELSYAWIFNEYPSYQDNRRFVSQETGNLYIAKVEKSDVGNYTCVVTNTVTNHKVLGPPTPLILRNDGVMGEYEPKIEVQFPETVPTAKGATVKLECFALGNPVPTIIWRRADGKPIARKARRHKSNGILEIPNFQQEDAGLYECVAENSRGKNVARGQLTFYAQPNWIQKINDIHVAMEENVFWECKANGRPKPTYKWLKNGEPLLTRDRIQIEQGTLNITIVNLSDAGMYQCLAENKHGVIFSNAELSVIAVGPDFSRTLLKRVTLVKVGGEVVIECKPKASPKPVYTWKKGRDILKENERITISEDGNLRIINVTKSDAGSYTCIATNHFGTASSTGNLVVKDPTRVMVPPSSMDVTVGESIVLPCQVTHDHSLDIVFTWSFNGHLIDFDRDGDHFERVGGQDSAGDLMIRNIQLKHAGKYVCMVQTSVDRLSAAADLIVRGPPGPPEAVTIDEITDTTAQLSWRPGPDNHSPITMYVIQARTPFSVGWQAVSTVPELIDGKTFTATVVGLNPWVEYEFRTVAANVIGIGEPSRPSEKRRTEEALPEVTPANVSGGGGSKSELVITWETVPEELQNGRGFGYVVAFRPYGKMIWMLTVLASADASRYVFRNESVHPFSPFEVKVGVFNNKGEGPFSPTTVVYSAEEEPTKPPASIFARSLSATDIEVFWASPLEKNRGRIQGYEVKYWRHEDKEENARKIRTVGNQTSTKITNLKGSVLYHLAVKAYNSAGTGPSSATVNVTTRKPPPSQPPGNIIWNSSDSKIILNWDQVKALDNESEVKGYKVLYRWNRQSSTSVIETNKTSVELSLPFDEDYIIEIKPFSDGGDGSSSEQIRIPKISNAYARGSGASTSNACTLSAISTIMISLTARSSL
UniProt Q8N163, sequence (Q8N163 whole entry, looked up): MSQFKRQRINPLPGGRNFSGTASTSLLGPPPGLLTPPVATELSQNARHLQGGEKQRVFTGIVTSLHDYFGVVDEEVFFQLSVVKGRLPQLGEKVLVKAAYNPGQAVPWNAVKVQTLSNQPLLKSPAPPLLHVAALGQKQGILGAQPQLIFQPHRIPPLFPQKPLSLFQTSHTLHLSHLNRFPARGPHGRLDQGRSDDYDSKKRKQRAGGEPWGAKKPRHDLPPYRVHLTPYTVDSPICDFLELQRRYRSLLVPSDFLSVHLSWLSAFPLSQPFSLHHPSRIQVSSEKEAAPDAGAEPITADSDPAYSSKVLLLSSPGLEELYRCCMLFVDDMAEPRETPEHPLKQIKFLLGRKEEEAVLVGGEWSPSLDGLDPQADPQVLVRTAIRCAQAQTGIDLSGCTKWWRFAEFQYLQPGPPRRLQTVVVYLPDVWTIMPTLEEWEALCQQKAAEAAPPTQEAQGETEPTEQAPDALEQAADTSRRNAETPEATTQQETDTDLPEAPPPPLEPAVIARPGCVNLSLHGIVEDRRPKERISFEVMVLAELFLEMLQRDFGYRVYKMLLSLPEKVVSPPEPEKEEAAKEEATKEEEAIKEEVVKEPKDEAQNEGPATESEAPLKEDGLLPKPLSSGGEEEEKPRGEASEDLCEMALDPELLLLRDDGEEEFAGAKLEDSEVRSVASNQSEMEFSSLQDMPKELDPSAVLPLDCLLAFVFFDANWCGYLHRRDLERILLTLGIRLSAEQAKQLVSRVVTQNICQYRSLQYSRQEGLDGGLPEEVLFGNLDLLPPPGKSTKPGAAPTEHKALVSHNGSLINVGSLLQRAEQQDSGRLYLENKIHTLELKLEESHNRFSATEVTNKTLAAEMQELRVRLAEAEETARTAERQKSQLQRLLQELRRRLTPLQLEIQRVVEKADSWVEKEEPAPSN
UniProt Q96LT7, sequence (Q96LT7 whole entry, looked up): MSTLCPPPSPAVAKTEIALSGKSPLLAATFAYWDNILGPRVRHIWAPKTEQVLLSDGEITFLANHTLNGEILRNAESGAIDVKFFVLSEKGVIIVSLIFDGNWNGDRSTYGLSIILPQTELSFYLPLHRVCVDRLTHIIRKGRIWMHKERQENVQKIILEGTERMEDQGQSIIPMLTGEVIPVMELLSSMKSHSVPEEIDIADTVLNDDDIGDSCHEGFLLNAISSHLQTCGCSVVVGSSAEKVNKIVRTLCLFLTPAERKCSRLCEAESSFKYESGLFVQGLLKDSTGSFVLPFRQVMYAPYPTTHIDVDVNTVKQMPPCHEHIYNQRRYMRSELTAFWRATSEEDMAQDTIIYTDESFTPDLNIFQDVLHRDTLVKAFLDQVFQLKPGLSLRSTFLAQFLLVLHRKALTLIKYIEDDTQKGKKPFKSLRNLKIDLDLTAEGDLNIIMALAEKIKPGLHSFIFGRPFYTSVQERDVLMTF
UniProt Q9NYV4, sequence (Q9NYV4 whole entry, looked up): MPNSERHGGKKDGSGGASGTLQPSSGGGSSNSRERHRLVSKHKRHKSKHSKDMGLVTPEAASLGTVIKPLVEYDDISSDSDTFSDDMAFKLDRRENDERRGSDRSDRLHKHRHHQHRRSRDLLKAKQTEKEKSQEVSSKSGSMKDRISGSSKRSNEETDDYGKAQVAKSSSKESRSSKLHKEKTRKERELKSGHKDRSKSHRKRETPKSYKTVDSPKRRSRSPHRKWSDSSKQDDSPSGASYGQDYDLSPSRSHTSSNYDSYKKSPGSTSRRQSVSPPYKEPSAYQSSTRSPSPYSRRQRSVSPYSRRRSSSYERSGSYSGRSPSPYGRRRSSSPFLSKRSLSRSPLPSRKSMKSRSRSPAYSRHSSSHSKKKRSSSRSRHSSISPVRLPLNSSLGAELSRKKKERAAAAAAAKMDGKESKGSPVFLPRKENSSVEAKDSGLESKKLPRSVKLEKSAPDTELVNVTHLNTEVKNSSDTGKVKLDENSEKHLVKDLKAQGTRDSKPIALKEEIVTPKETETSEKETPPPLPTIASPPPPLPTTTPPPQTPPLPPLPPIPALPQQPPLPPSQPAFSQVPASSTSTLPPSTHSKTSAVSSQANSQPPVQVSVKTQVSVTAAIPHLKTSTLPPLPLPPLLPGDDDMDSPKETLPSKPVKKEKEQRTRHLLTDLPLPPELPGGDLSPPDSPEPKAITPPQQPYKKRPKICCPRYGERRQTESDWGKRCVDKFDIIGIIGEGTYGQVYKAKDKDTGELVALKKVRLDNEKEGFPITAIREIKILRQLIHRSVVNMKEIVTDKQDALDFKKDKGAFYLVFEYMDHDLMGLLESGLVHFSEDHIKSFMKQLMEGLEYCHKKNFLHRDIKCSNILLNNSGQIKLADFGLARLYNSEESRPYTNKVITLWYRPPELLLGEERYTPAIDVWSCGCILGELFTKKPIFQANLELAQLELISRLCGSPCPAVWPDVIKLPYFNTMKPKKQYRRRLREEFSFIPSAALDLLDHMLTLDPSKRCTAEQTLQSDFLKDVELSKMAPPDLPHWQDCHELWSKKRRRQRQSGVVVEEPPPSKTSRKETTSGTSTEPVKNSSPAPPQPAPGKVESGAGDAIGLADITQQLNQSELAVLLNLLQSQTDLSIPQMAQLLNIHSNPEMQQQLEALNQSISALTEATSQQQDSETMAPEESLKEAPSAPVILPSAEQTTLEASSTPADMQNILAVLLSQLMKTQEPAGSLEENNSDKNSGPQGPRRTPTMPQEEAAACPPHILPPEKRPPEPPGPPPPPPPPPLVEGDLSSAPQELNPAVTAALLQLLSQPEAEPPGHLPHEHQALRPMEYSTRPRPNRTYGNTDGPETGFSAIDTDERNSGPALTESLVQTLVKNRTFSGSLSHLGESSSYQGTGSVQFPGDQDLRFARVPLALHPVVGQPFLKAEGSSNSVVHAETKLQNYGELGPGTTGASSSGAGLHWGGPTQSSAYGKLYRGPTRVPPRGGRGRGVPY

Row | Target | log2 fold change
1 | C9orf72 (UniProt Q96LT7) | -0.018
2 | CDK13 (UniProt Q14004) | -0.018
3 | CTBS (UniProt Q01459) | -0.069
4 | CCNB1 (UniProt P14635) | 0.009
5 | COMT (UniProt P21964) | -0.019
6 | CEPT1 (UniProt Q9Y6K0) | 0.032
7 | COPS4 (UniProt Q9BT78) | 0
8 | COASY isoform 2 (UniProt Q13057) | 0.089
9 | CNOT1 (UniProt A5YKK6) | 0.033
10 | CETN3 (UniProt O15182) | -0.249 (active)
11 | CPSF6 isoform 2 (UniProt Q16630) | -0.136
12 | CASTOR2 (UniProt A6NHX0) | 0.019
13 | CASC3 (UniProt O15234) | -0.069
14 | CLUH, A0A494C0R8 | -0.445
15 | CLTB (UniProt P09497) | 0.002
16 | CLCN3 isoform 2 (UniProt P51790) | 0.076
17 | CDC123 (UniProt O75794) | -0.013
18 | CD55 isoform 7 (UniProt P08174) | -0.06

Row | Target | log2 fold change
19 | CLUH (UniProt O75153) | 0.045
20 | CSNK1A1 (UniProt P48729) | -0.156
21 | CNTN4 (UniProt Q8IWV2) | 0.008
22 | CDC42BPA isoform 6 (UniProt Q5VT25) | 0.102
23 | CDK5RAP1 (UniProt Q96SZ6) | -0.058
24 | CASP10 isoform 4 (UniProt Q92851) | -0.394
25 | CPT2 (UniProt P23786) | 0.008
26 | CBX1 (UniProt P83916) | -0.025
27 | CD151 (UniProt P48509) | 0.015
28 | CS (UniProt O75390) | -0.061
29 | CSTF3 (UniProt Q12996) | 0.044
30 | CAD (UniProt P27708) | 0.06
31 | CCAR2 isoform 2 (UniProt Q8N163) | 0.01
32 | COX5A (UniProt P20674) | -0.003
33 | CDK12 (UniProt Q9NYV4) | 0.079
34 | CHCHD2 (UniProt Q9Y6H1) | -0.002
35 | CALB1 (UniProt P05937) | -0.018

Compound: Cc1cn(-c2cc(NC(=O)c3ccc(C)c(Nc4nccc(-c5cccnc5)n4)c3)cc(C(F)(F)F)c2)cn1 [nilotinib]
Assay: as above
Outline: as §1

Row | Target | log2 fold change
36 | C9orf72 (UniProt Q96LT7) | 0.031
37 | CDK13 (UniProt Q14004) | -0.024
38 | CTBS (UniProt Q01459) | 0.016
39 | CCNB1 (UniProt P14635) | 0.04
40 | COMT (UniProt P21964) | 0.01
41 | CEPT1 (UniProt Q9Y6K0) | -0.052
42 | COPS4 (UniProt Q9BT78) | 0
43 | COASY isoform 2 (UniProt Q13057) | -0.19
44 | CNOT1 (UniProt A5YKK6) | -0.066
45 | CETN3 (UniProt O15182) | -0.051
46 | CPSF6 isoform 2 (UniProt Q16630) | 0.06
47 | CASTOR2 (UniProt A6NHX0) | 0.011
48 | CASC3 (UniProt O15234) | -0.064
49 | CLUH, A0A494C0R8 | 0.264
50 | CLTB (UniProt P09497) | 0.077
51 | CLCN3 isoform 2 (UniProt P51790) | -0.016
52 | CDC123 (UniProt O75794) | -0.084
53 | CD55 isoform 7 (UniProt P08174) | 0.086

Row | Target | log2 fold change
54 | CLUH (UniProt O75153) | 0.191
55 | CSNK1A1 (UniProt P48729) | -0.106
56 | CNTN4 (UniProt Q8IWV2) | 0.06
57 | CDC42BPA isoform 6 (UniProt Q5VT25) | 0.28
58 | CDK5RAP1 (UniProt Q96SZ6) | 0
59 | CASP10 isoform 4 (UniProt Q92851) | -0.087
60 | CPT2 (UniProt P23786) | 0.096
61 | CBX1 (UniProt P83916) | 0.141
62 | CD151 (UniProt P48509) | -0.072
63 | CS (UniProt O75390) | 0.011
64 | CSTF3 (UniProt Q12996) | -0.044
65 | CAD (UniProt P27708) | -0.095
66 | CCAR2 isoform 2 (UniProt Q8N163) | -0.053
67 | COX5A (UniProt P20674) | 0.067
68 | CDK12 (UniProt Q9NYV4) | 0.136
69 | CHCHD2 (UniProt Q9Y6H1) | 0.037
70 | CALB1 (UniProt P05937) | -0.018
